Bioassay records (PubChem BioAssay)
Only some compounds are listed: those with a hit (about 14% of all), similar ones and a draw of the others.
Marburg entry inh: qHTS for inhibitors of binding or entry into cells for Marburg Virus; hit rate 1.8% among 300,000; AID 540276, 2011; Potency, µM (highest dose often 37.8 µM), for inactives: at the highest dose activity change, negative = inhibition, usual class: inhibitors; Marburg virus pseudotyped entry inhibition, cell reporter; calls by dose curve; tested in HEK293 cells; further: potency means the concentration at half of the fitted maximal effect
HCMV inh: qHTS Assay for inhibitors of the human cytomegalovirus (HCMV); HFF cells, HCMV-luciferase reporter, 72 h; active compounds read low; activity change, negative = inhibition, % at 57.5 µM; hit rate 4.5% among 410,000; AID 1259415, 2018; in the data active means activity change below about -60%; inconclusive means no clear call, values can overlap the other calls; inactive means above about -39%
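Steps: HFFs plated, 16 h 37C; compounds added; HCMV-luciferase added to MOI 1 PFU/cell; 72 h 37C; OneGlo reagent, 5 min room temperature; luminescence read, normalized to controls.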
Pf growth 96h: Primary qHTS for delayed death inhibitors of the malarial parasite plastid, 96 hour incubation | hit rate 6.9% among 320,000 | AID 504834, 2011 | P. falciparum luciferase reporter growth, 96 h | Potency, µM (highest dose often 28.7 µM), for the others: at the highest dose activity change, negative = inhibition, hits mostly inhibitors; further: potency means the concentration at half of the fitted maximal effect
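Infected RBCs, 2% Hct / 0.05% parasitemia final; luciferase-reporter P. falciparum; cpd 96 h, 37 C, 5% CO2; luciferase detection reagent; luminescence.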
Lassa entry inh: qHTS for Inhibitors of binding or entry into cells for Lassa Virus. hit rate 1.2% among 300,000. Potency, µM (highest dose often 37.9 µM), for inactives: top-dose activity change, negative = inhibition, most hits filed as inhibitors. Lassa virus pseudotype entry inhibition, cell reporter; calls by dose curve; tested in HEK293 cells; further: potency means the concentration at half of the fitted maximal effect; nearly all actives have a fitted effect of over 50% in size
Pf growth 48h: Primary qHTS for delayed death inhibitors of the malarial parasite plastid, 48 hour incubation; hit rate 5.9% among 310,000; Potency, µM (series often up to 28.7 µM), without a hit: top-dose activity change, negative = inhibition, hits mostly inhibitors; AID 504832, 2011; P. falciparum luciferase growth in erythrocytes, 48 h; further: potency means the concentration at half of the fitted maximal effect
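Read-out is firefly luciferase luminescence from an integrated reporter in P. falciparum, so falling signal marks reduced parasite growth. Infected erythrocytes were at 2% hematocrit and 0.1% parasitemia (final) in Albumax-supplemented RPMI 1640.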
HCV inhibitor: qHTS Assay for Inhibitors of Hepatitis C Virus (HCV). Huh7.5.1 HCVcc-Cre infection, luciferase reporter, 44 h. Potency, µM (titrated, usually from 41.8 µM), inactives show top-dose activity change, negative = inhibition, usual class: inhibitors. hit rate 3.4% among 340,000. AID 651820, 2012; further: potency means the concentration at half of the fitted maximal effect
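Cells (1,000/well) were plated 4 h before compound, then infected with HCVcc-Cre virus (~0.5 moi). After 44 h further culture, infection was read as luciferase luminescence following a 15 min substrate incubation at room temperature.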
* = called active by the depositor; ? = inconclusive; . = not tested or not shown; [ ] = dose if it differs, or a comment. Unless noted, the call rests on the fitted dose curve; in most records, active means well fitted inhibition curve with a large enough effect; inconclusive means small, poorly fitted or top-dose-only effect, or another doubt; inactive means no such curve, though single readings can be large or run the other way. On the % scale 0 is the no-effect control and ±100 the full control effect.

SMILES	Marburg entry inh	HCMV inh	Pf growth 96h	Lassa entry inh	Pf growth 48h	HCV inhibitor
COc1ccc2nc3cc(Cl)ccc3c(Nc3ccc(O)c(CN4CCN(C)CC4)c3)c2c1	4.5µM*	17	.	?	.	?
N#Cc1ccc(C23CC4(C2)[C@H](CN(Cc2ccc(C(F)(F)F)cc2)[C@@H]4c2ccccc2)C3c2ccccc2)cc1 (stereo partly specified)	.	?	?	.	?	2%
COc1cc(F)ccc1-c1cc(C(=O)NCc2cc(C(F)(F)F)cc(C(F)(F)F)c2)[nH]n1	.	37	.	.	.	.
CC(C)C[C@@]12C(=O)N(c3cccc(Br)c3)C(=O)N1[C@H](c1ccc(Cl)cc1)[C@@H]1C(=O)N(C3CCCCC3)C(=O)[C@@H]12	.	5	?	.	2.6µM*	17%
OC(CN1CCOCC1)Cn1c(-c2cccc(Cl)c2)nc2ccccc21 (stereo unspecified)	6%	-102*	.	12%	-21%	2%
COc1ccc(-c2[nH]c(-c3ccc(F)cc3)nc2SCC(=O)NC2CCCC2)cc1	-10%	-4	?	-6%	-23%	?
O=C(NCCSc1c(-c2ccccc2)[nH]c2ccccc12)c1cc2ccccc2oc1=O	13%	-8	-28%	?	-16%	2%[8.37 µM]
Cc1ccc(N2CC(NC(=O)CCCc3ccccc3)CC2=O)cc1 (stereo unspecified)	.	-22	.	9%[46.1 µM]	.	.
CCN1CCCC1CNCC(O)COc1ccc(C(C)(C)C)cc1C (stereo unspecified)	?	?	12µM*	-21%	10µM*	?
CC(C)c1ccc(NC(=O)CSc2nc3ccccc3nc2Cc2ccccc2)cc1	.	-12	.	29%[46.1 µM]	.	.
CC1CCc2c(sc3nc(CN4CCOCC4)nc(NS(=O)(=O)c4cccc([N+](=O)[O-])c4)c23)C1 (stereo unspecified)	2%	-15	13µM*	-6%	.	-13%
O=C(O)c1ccc(S(=O)(=O)N(Cc2ccccc2)Cc2ccccc2)cc1	.	-13	42%	.	11%	10%
COc1ccc(S(=O)(=O)c2c(O)c(C)cc(NC(=O)c3ccccc3)c2C(C)C)cc1	-16%[46.1 µM]	-63*	.	-6%[46.1 µM]	.	.
COc1cccc(N2CCN(C3CCCC(C)C3)CC2)c1 (stereo unspecified)	-28%	28	.	-6%	17%	1%
Cc1ccc(N/N=C2\CC(=O)c3ccccc32)cc1Cl	.	.	2.9µM*	.	4.7µM*	.
O=C(Nc1cc(-c2ccc(F)c(F)c2)no1)c1ccccc1F	?	15	.	17%[46.1 µM]	.	.
COc1ccc(C)cc1S(=O)(=O)N(C)CC(=O)N1CCCCC1	?	?	.	1%	.	29%
Brc1ccc(C2=Nn3c(nnc3-c3ccncc3)SC2)cc1	1%	.	.	.	.	.
CCOC(=O)c1cc(-c2ccc(/C=C3/C(=O)N(c4ccc(C(=O)O)cc4)N=C3C)o2)ccc1Cl	18%[46.1 µM]	6	?	2%	23%	20%
Cc1ccc2c(=O)cc(C(=O)Nc3ccc(S(=O)(=O)Nc4onc(C)c4C)cc3)oc2c1C	3%[46.1 µM]	2	.	2%[46.1 µM]	.	.
CCN1CCN(c2ccc(S(=O)(=O)N3CCOCC3)cc2NC(=O)c2cccc([N+](=O)[O-])c2)CC1	?	6	.	8%[46.1 µM]	.	?
CN(C)CC/C=C1/c2ccccc2CS(=O)(=O)c2ccccc21	-2%[46.1 µM]	12	.	26%[46.1 µM]	.	7%
OCCN1CCN(CCCN2c3ccccc3CCc3ccccc32)CC1	.	0	.	.	.	.
Cc1cccc2cc(CN(Cc3nnnn3C3CCCCC3)C3CCCC3)c3nnnn3c12	?	-33	.	?	12µM*	?
Cc1cc(C)cc(N2C(N)=NC(N)=NC2c2ccccc2F)c1 (stereo unspecified)	.	?	36%	.	3.3µM*	-13%
Cc1ccc(N(CCCCN2C(=O)c3ccccc3C2=O)C(=O)c2cccs2)cc1	?	-83*	?	?	-29%	-2%
COc1cc(NC(=O)CNc2ccc(Cl)c(S(=O)(=O)N3CCOCC3)c2)cc(OC)c1	.	-17	?	.	5.2µM*	?
Cc1cc(C)c2cc(C#N)c(SCC(=O)Nc3cc(C)on3)nc2c1	20%[46.1 µM]	-61*	-18%	.	14%	-21%
